The values that follow come from PubChem BioAssay AID588676 (Johns Hopkins Ion Channel Center, 2011).

Among all 310,000 compounds or so, about 3,900 (1.3%) were called active.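 How the source made its calls: active means calcium-response B-score plate-corrected more than 3 library SD below zero, starting fluorescence within 5 deviations, no agonist response on first addition; inactive means the rest.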 For the sample, actives were picked, then their nearest neighbours and some compounds at random.

Mas-related G-protein coupled receptor member X1 (Homo sapiens), sequence (Q96LB2 whole entry, looked up): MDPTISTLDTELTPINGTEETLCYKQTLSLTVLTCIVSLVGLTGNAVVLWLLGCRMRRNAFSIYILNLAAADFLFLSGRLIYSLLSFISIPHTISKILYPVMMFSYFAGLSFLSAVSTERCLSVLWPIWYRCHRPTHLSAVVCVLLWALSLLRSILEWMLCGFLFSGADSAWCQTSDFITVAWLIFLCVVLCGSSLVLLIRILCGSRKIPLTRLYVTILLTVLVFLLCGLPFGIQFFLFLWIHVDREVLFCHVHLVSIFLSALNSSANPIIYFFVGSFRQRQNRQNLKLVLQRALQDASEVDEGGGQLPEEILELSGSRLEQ

This assay addresses Mas-related G-protein coupled receptor member X1 (Homo sapiens) (UniProt Q96LB2). The assay is described as follows: antagonists of human MrgX1 receptor, primary screen, HEK293 cells, Fluo-4 calcium flux (AID 588676).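 On B-score: peak minus trough fluorescence over baseline after final BAM8-22 challenge near maximal dose.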 Conditions: Fluo-4, BAM8-22 antagonism, at 10 µM; hits give low values. (In general: A change in cytosolic calcium serves as a functional read-out for many receptors and channels.)
Consider `COc1ccccc1CNC(=O)C1CCCN(S(=O)(=O)c2cccc3cccnc23)C1` (stereo unspecified), for which the B-score entry was “inactive”. Next, `COc1cccc(-c2cc(C(=O)N/N=C/c3ccc(OC)c(COC(C)=O)c3)c3ccccc3n2)c1`: -7.49 (active); `CCC(C)(C)NC(=O)CN(C(=O)CCC(=O)Nc1nccs1)c1ccc2c(c1)OCO2`: “inactive”. Regarding `CCOc1ccc(CN2CCC(n3nccc3NC(=O)C3CC3)CC2)cc1CO`, the B-score entry was “inactive”.

Regarding `Cc1nn(-c2ccccc2)c(=O)c2noc(C)c12`, the B-score entry was “inactive”. In the case of `CCN(C(=O)CSc1nnc2ccccn12)C1CCS(=O)(=O)C1` (stereo unspecified) it was -5.04 (active); in that of `Oc1cc(O)c2c(c1)OC(c1ccc(O)c(O)c1)C(O)C2` (stereo unspecified), “inactive”. In the case of `COc1ccc(CNC(=O)CSc2n[nH]c(N)n2)cc1OC` it was “inactive”. In the case of `CCCOc1ccc(CNC(=O)C2CCN(c3nn4c(=O)cc(C)nc4s3)CC2)cc1` it was “inactive”; in that of `CCCOc1ccc(NC(=O)CC2C(=O)N(C)C(=S)N2Cc2ccc3c(c2)OCO3)cc1` (stereo unspecified), “inactive”. Consider `O=C(N/N=C/c1cc(Cl)cc([N+](=O)[O-])c1O)C(O)(c1ccccc1)c1ccccc1`, for which the B-score entry is “inactive”.

`Cc1ccc(S(=O)(=O)Nc2nc3ccccc3s2)cc1[N+](=O)[O-]`: the B-score result is “inactive”. Next, `CC(C)(C)c1ccc(C(CC(=O)O)NS(=O)(=O)Cc2ccccc2)cc1` (stereo unspecified): “inactive”; `COc1ccc(NS(=O)(=O)c2ccc(F)cc2F)cn1`: “inactive”; `CCOC(=O)Nc1ccc2c(c1)N(C(=O)CCN1CCN(CCO)CC1)c1ccccc1CC2`: -9.01 (active). For `Cc1nccn1CCC1CCCCN1C(=O)CCc1nnc(-c2ccsc2)o1` (stereo unspecified), the B-score is -4.86 (active). `COc1ccc(NS(=O)(=O)c2cc(NC(=O)CC(=O)c3ccc([N+](=O)[O-])cc3)ccc2C)cc1`: the B-score result is “inactive”. In the case of `COc1ccccc1NC(=S)N1CCC(NC(=O)C23CC4CC(CC(C4)C2)C3)CC1` it was “inactive”.

As for `O=C(Cc1ccccn1)c1ccc(O)cc1O`, the B-score is -4.66 (active). `COc1ccc(-c2nn(C)c(=O)c3ccccc23)cc1CNC(=O)C1CCCCC1`: the B-score entry was “inactive”. For `Oc1cc2c(cc1O)CN(C(=S)NCCc1ccc(Cl)cc1)CCC2`, the B-score entry was “inactive”. Next, `Cc1ccc(CNC(=O)CSc2nnc3c(n2)[nH]c2ccc(F)cc23)cc1`: -5.01 (active); `CCOc1cc(/C=N/NC(=O)c2cc(-c3ccccc3)nc3ccccc23)ccc1O`: “inactive”; `CCOc1ccc(Nc2nc(Cc3nnc(SCC(=O)c4ccc(C)cc4)o3)cs2)cc1`: “inactive”. Next, `Cc1cc(OC(C)C(=O)Nc2ccc(S(=O)(=O)Nc3onc(C)c3C)cc2)cc(C)c1Cl` (stereo unspecified): “inactive”; `O=C1CCCN1CCCNC(=S)Nc1ccc(F)c(Cl)c1`: -4.94 (active). In the case of `COc1ccc2c(c1)[C@H]1[C@H](CO2)[C@H](c2ccccc2)[C@]2(C)C(=O)Nc3cc(F)c(F)cc3C(=O)N12` it was “inactive”.

With `O=C(COc1ccccc1F)NC1CC1`, the B-score entry is “inactive”. Regarding `COc1ccc(NC(=S)Nc2ccc(S(N)(=O)=O)cc2)c(C)c1`, the B-score entry is “inactive”. In the case of `CCc1cc(=O)oc2cc(C)cc(OCC(=O)N3CCC[C@@H]3C(=O)O)c12` it was -7.63 (active); in that of `O=c1[nH]snc1-c1c(Cl)cccc1Cl`, “inactive”. In the case of `N#CCC(=O)NC(=O)NCC1CC1` it was “inactive”; in that of `COc1ccc(/C=C2\SC(=S)N(CCC(=O)Nc3ccccn3)C2=O)cc1OC`, “inactive”; in that of `COc1cc(C(=O)N(Cc2ccc(N(C)C)cc2)C2CCS(=O)(=O)C2)cc(OC)c1OC` (stereo unspecified), -4.58 (active). In the case of `COC(=O)c1sccc1NC(=O)CSc1ccccc1NS(=O)(=O)c1cc(Cl)ccc1Cl` it was “inactive”. For `CCNC(=O)c1c(O)c2cccc3c2n(c1=O)CC3`, the B-score was -5.85 (active). Next, `O=C(NCCCc1ccccc1)C(=O)c1c[nH]c2ccccc12`: “inactive”. Next, `COC(=O)c1ccc(COC(=O)c2cnc(Cl)c(Cl)c2)cc1`: “inactive”; `CC1(C)CC(N2CCN(C(c3ccccc3)c3ccccc3)CC2)=CC(=[N+]2CCCCC2)C1`: -4.89 (active); `Cc1cccc2c1-c1sc(C(=O)NCCCN3CCc4ccccc4C3)cc1CO2`: “inactive”.

For the compound `CCc1ccc(C(=O)NC(=S)Nc2ccccc2N2CCOCC2)cc1`, the B-score result was “inactive”. Consider `CCc1nn(-c2cc(Oc3cccc4ccccc34)nc(-c3ccccc3)n2)c(N)c1C#N`, for which the B-score result is “inactive”. Next, `Cc1ccc(S(=O)(=O)C(C#N)c2nc3ccccc3nc2N2CCCC2)cc1C` (stereo unspecified): -6.25 (active); `O=C1CSC(=S)N1c1ccc(Cl)c(Cl)c1`: “inactive”.

On to `COc1cccc(N(Cc2nnc3n2CCCCC3)C(=O)Nc2ccccc2F)c1`, for which the B-score result was “inactive”. In the case of `C=CCOc1cccc(C2C(C(=O)c3ccc(C)o3)=C(O)C(=O)N2CCCn2ccnc2)c1` (stereo unspecified) it was “inactive”; in that of `NC1=NC(=O)C2(COC(c3ccccc3Cl)OC2)S1` (stereo unspecified), “inactive”. Turning to `O=C(CN(C(=O)c1csnn1)c1cccc(F)c1)NCc1ccc(F)cc1`, the B-score entry was “inactive”.

In the case of `COc1ccc(-n2nc3c(N4CCC(C(=O)NCc5ccccc5)CC4)nnc(C)c3c2C)cc1`, the B-score entry is “inactive”. Next, `Cc1nc(N=C(N)N)nc2c(C)cccc12`: “inactive”; `CCOC(=O)c1cn(CC(=O)Nc2ccc(C(C)C)cc2)nn1`: “inactive”; `O=C(CN1CCN(c2ccc(Cl)cc2)CC1)c1ccccc1`: “inactive”. On to `CCOC(=O)c1c(NC(=O)CSc2nccc(=O)[nH]2)sc(C)c1C`, for which the B-score entry was “inactive”. In the case of `Clc1ccc(Nc2ccc3ccccc3n2)cc1` it was “inactive”. Next, `Cc1ccc(S(=O)(=O)N2[C@@H](c3cccc(Cl)c3)C(C(=O)O)=CC[C@H]2c2ccc(Cl)c(Cl)c2)cc1`: -6.18 (active); `COc1ccc(CC(=O)Nc2nc(-c3ccc(F)c(F)c3)cs2)cc1OC`: -5.43 (active). Next, `CCN1C(=O)[C@H]2[C@@H](c3ccc(SC4CCCCC4)c(OC)c3)N[C@@](Cc3ccccc3)(C(=O)OC)[C@H]2C1=O`: “inactive”. For the compound `CCCCN(CC)CCNC(=O)c1[nH]c(C)c(C(C)=O)c1C`, the B-score result was “inactive”. Consider `O=C(COC(=O)c1cnccn1)Nc1cccc2ccccc12`, for which the B-score entry was “inactive”. In the case of `CCc1cc2c(SCC(=O)Nc3ncc(Cl)c(C)c3Cl)ncnc2s1` it was -4.97 (active); in that of `CCCCc1nc2cc(C(=O)N3CCCCC3CCO)ccc2o1` (stereo unspecified), “inactive”. In the case of `COc1cc(C)c(Cl)cc1S(=O)(=O)n1ccnc1`, the B-score result is “inactive”. Next, `O=C(NN1C(=O)C2C3C=CC(C3)C2C1=O)c1ccco1` (stereo unspecified): -9.57 (active); `CCOc1ccc(C)cc1S(=O)(=O)NC1CCCCCC1`: “inactive”; `O=C(C1CC(=O)N(c2ccc(F)cc2)C1)N1CCN(c2ccccc2)CC1` (stereo unspecified): “inactive”.

`S=C(NCc1ccco1)Nc1ccc2c(c1)OCCO2`: the B-score entry is “inactive”.
